Common to all, as to assay: NCI-60 one-dose screen, 48 h (100 = growth as untreated, 0 = no growth, -100 = all killed)
Settings in all cases: 10 µM unless noted

Assay [1] deals with NCI-H23 lung.
Assay [2] concerns NCI-H322M lung.
Assay [3] deals with HOP-62 NSCLC.
In assay [4] the test system is NCI-H460 lung.
The subject of assay [5] is HOP-92 NSCLC.
The subject of assay [6] is NCI-H522 lung.
The subject of assay [7] is A549/ATCC NSCLC.
The test system of assay [8] is 786-0 renal.
For assay [9], the system named is COLO 205 colon.
Assay [10] has as its system DU-145 prostate.
In assay [11] the test system is K-562 leukemia.
Assay [12] has as its system MALME-3M melanoma.
The subject of assay [13] is MDA-MB-231 breast.
Assay [14] concerns RXF 393 renal.
Assay [15] deals with SF-268 CNS.
Assay [16] relates to SF-295 CNS.
For assay [17], the system named is SF-539 CNS.
The subject of assay [18] is UACC-257 melanoma.
Assay [19] concerns M14 melanoma.
Assay [20] deals with HCT-15 colon.

This is part of a sample that, as a whole, favours compounds with a hit. Of some 83,000 tested, about 20% had one in any assay.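 Plates (96-well) were seeded with cells, treated with compound at one concentration, and incubated for 48 hours before percent growth was determined.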 Unmarked numbers belong to inactive results. Activity calls are given as the source filed them. The calls were made as follows: active = growth percent below 10; inactive = the rest.

On to `O=C(COc1cc(O)c2c(=O)cc(-c3ccccc3)oc2c1)Nc1ccccc1`, for which the growth in assay [1] is 83.7%; in assay [2], 85.6%; in [3], 101%; in assay [4], 61.6%; in assay [5], 89.9%; in assay [6], 81.5%. Moreover, the growth was 84.6% in assay [7]; 81.9% in assay [8]; 108% in assay [9]; 81.5% in [10]; 95.3% in assay [11]; 97.7% in assay [12]. The growth in assay [13] was 72.9%; in [14] it was 98.3%; in assay [15], 91%; in [16], 101%; in [17], 91%; in assay [18], 97.3%. Also, the growth in assay [19] is 85.4%; in [20], 96%.
As to `O=c1oc2ccc(Cl)cc2c(=O)n1-c1ccc(I)cc1F`, the growth in assay [1] is 2.29% (active); in assay [2] it was 6.37% (active); in [3] it was 0.787% (active); in [4], 2.33% (active); in assay [5], -16.5% (active); in assay [6] it was -15.5% (active). Further, the growth is 7.89% (active) in assay [7]; 2.82% (active) in assay [8]; 53% in assay [9]; 15.6% in assay [10]; 7.73% (active) in assay [11]; -29.2% (active) in [12]. Further, the growth in assay [13] was -20.5% (active); in assay [14] it was -5.52% (active); in assay [15], 8.08% (active); in [16] it was -57.8% (active); in assay [17], 2.55% (active); in assay [18], -16.9% (active). Besides, the growth in assay [19] is 2.42% (active); in [20], 3.56% (active).
Turning to `COc1c(B(O)O)cccc1-c1nc2ccc3n[nH]c(F)c3c2c2c1CCCC2`, the growth in assay [1] is 92.9%; in assay [2] it was 92.6%; in assay [3] it was 66.3%; in assay [4], 47.2%; in assay [5], 78.6%; in assay [6], 59.4%. For the same compound, the growth in assay [7] is 66%; in assay [8], 69.5%; in assay [9] it was 93.2%; in [10], 77.7%; in assay [11] it was 92.9%; in assay [12] it was 119%. Moreover, the growth in assay [13] was 28.9%; in assay [14] it was 24.1%; in [15], 50.5%; in assay [16], 80%; in [17] it was 25.1%; in assay [18], 121%. The growth in [19] was 104%; in assay [20] it was 85.3%.
As for `O=C(Nc1ccccc1O)c1ccc(-c2ccc(Cl)cc2Cl)o1`, the growth is 85% in [1]; 101% in assay [2]; 93.7% in assay [3]; 98.2% in assay [4]; 80.4% in assay [5]; 91.4% in [6]. Further, the growth is 102% in assay [7]; 88.2% in assay [8]; 90.7% in assay [9]; 91% in assay [10]; 47.1% in assay [11]; 71.4% in [12]. For the same compound, the growth in assay [13] was 80.4%; in assay [14] it was 79.7%; in assay [15], 77.1%; in assay [16] it was 68.4%; in assay [17] it was 115%; in assay [18], 106%. Moreover, the growth was 90% in assay [19] and 95.9% in assay [20].
As for `COc1ccc(-c2nc(N3CCN(C(=O)C4CCCCC4)CC3)c3c4c(sc3n2)CCCC4)cc1`, the growth is 44% in assay [1]; 43.1% in assay [2]; -84.5% (active) in assay [3]; -32.8% (active) in [4]; 44.8% in assay [5]; -23.9% (active) in assay [6]. In addition, the growth in assay [7] was -36.3% (active); in assay [8] it was -78.4% (active); in assay [9], -38.5% (active); in assay [10], -21.9% (active); in assay [11], 0.112% (active); in [12], -56.2% (active). Moreover, the growth in assay [13] was 36.9%; in assay [14], -59.3% (active); in [15] it was 20.3%; in [16] it was -82% (active); in assay [17], -1.73% (active); in assay [18], 63.5%. Further, the values for the growth in assay [19] and in [20] were 29.9% and 49.2%, respectively.
Regarding `CC(C)C[C@H](C(=O)N[C@@H](C)C(N)=O)N1CC=CCN(O)S1(=O)=O`, the growth in assay [1] is 110% [5 µM]; in [2], 135% [5 µM]; in assay [3] it was 102% [5 µM]; in assay [4], 112% [5 µM]; in [5] it was 116% [5 µM]; in assay [6] it was 91.7% [5 µM]. Further, the growth in [7] is 102% [5 µM]; in [8] it was 105% [5 µM]; in assay [9], 105% [5 µM]; in assay [10] it was 128% [5 µM]; in assay [11], 117% [5 µM]; in [12] it was 148% [5 µM]. The growth in assay [13] was 98.3% [5 µM]; in [14], 119% [5 µM]; in assay [15], 108% [5 µM]; in [16] it was 128% [5 µM]; in assay [17], 104% [5 µM]; in assay [18], 85.6% [5 µM]. The growth was 108% [5 µM] in assay [19] and 102% [5 µM] in assay [20].
Turning to `CCCCNc1nc(NC(C)(C)C)nc(NC(C)(C)C)n1`, the growth is 47.9% in assay [1]; 97.8% in assay [2]; 84.1% in assay [3]; 82.5% in assay [4]; 48.6% in assay [5]; 52.8% in assay [6]. For the same compound, the growth is 56.3% in assay [7]; 48.2% in assay [8]; 63.5% in [9]; 74.6% in assay [10]; 20.8% in [11]; 87.3% in assay [12]. Besides, the growth is 72% in assay [13]; -7.69% (active) in assay [14]; 91.7% in assay [15]; -19.5% (active) in assay [16]; 51% in assay [17]; 81% in assay [18]. For the same compound, the results for the growth in assay [19] and in [20] were 57.5% and 57.6%, respectively.

The values above are taken from PubChem BioAssay (NCI).
